# Screens (PubChem)
# This is a sample that favours compounds with a hit; in the whole collection about 2.2% have one here.
# TDP-43 yeast inh – inhibitors of TDP-43 toxicity in yeast; AID 652104; 1.8% of 410,000 active; TDP-43 expressing yeast growth rescue, BacTiter-Glo, 24 h; Potency, µM (top dose mostly 46.1 µM), without a hit: at the highest dose growth rescue (activation), hits mostly activators; further: % of control where 0% means no effect; nearly all actives have a fitted effect of over 50% in size
#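 Luminescence from BacTiter-Glo reports growth of TDP-43-expressing yeast after 24 hr at 30 deg C with compound. Cells were raffinose-pregrown to mid-log, then seeded in galactose medium at OD600=0.02.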
# Mito fusion act – inhibitors of mitochondrial division or activators of mitochondrial fusion; S. cerevisiae fusion-defective mutant growth rescue, CellTiterGlo 48 h; Potency, µM (top dose mostly 46.1 µM), for the others: top-dose growth rescue (activation), usual class: activators; 0.23% of 320,000 active; AID 485298; further: % of control where 0% means no effect; nearly all actives have a fitted effect of over 45% in size
#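 Yeast fusion mutant, YPEG (non-fermentable carbon), compound, 48 h at 37C non-permissive; CellTiterGlo added, 10 min RT, luminescence read. Rescued growth = division inhibition.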
# FUS yeast rescue – suppressors of FUS proteinopathy in yeast; 0.24% of 390,000 active; AID 1347120; S. cerevisiae FUS-expressing, growth rescue, OD600, 24 h; Potency, µM (series often up to 76.6 µM), hits mostly activators;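 further: plate controls were DMSO vehicle for no effect and reference control for full effect; nearly all actives have a fitted effect of over 55% in size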
#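 S. cerevisiae expressing FUS from galactose induction served as the toxicity model. Growth after 24hr at 30C, read as absorbance at 600 nm, indicates suppression of toxicity; compounds dosed at several concentrations.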
# aSyn rescue – rescues yeast growth from alpha-synuclein toxicity; Yeast expressing alpha-synuclein, growth rescue, BacTiter-Glo, 24 h; Potency, µM (top dose mostly 46.1 µM), inactives show top-dose growth rescue (activation), actives largely listed as activators; 0.14% of 370,000 active; further: % of control where 0% means no effect; nearly all actives have a fitted effect of over 65% in size
#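 Rescue of yeast growth: cells expressing toxic alpha-synuclein, induced in galactose at OD600 0.02, incubated with compound 24 h at 30 C. ATP luminescence quantified growth; inhibitors of toxicity appear as activators.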
# Abeta rescue – A-beta toxicity reversal in yeast; yeast expressing A-beta42, growth rescue, OD600, 48 h; response scale: 0% DMSO, 100% iron-clioquinol control; Potency, µM (titrated, usually from 46.1 µM), usual class: activators; 0.063% of 410,000 active; AID 1347071; further: nearly all actives have a fitted effect of over 55% in size
#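 Yeast A-beta toxicity model in growth medium with pinned compounds, 48 h at 30 C; growth read as absorbance at 600 nm. Normalized to FeCl3/clioquinol equimolar mix (positive) and DMSO (negative).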
# * = called active by the depositor; i = inactive; ? = inconclusive; nt = no result shown; [ ] = dose if it differs, or a comment. The call rests on the fitted dose curve; in most records, active means well fitted curve in the direction sought with a large enough effect; inconclusive means small, poorly fitted or top-dose-only effect, or another doubt; inactive means no such curve, though single readings can be large; an effect the other way counts as inactive or inconclusive. Potency means the concentration at half of the fitted maximal effect.
SMILES,TDP-43 yeast inh,Mito fusion act,FUS yeast rescue,aSyn rescue,Abeta rescue
COc1ccc(C(=O)/C=C/Nc2cc(C)on2)c(OC)c1,?,-4%,i,13µM*,i
O=S(=O)(c1ccccc1)n1ccc2ccccc21,?,3%,i,1%,i
CCOC(=O)c1ccc(NC(=O)c2ccccc2N(C)S(=O)(=O)c2ccccc2)cc1,35µM*,20%,nt,6%,i
CCOC(=O)c1sc(NNC(=O)c2ccc(F)cc2)nc1C,14µM*,14%,i,?,?
O=C(CN1CCCc2ccccc21)NCc1ccc(Cl)cc1,nt,nt,i,nt,nt
COC(=O)c1ccccc1NC(=O)C1CCCN(C(=O)c2cnn(-c3ccc(F)cc3)c2-n2cccc2)C1 (stereo not drawn),35µM*,nt,i,5%,i
COC(=O)[C@@]12CCCCC3=C1N(CCC3)C(=O)[C@H]2CC(=O)NCc1cccc(C(F)(F)F)c1,nt,nt,i,nt,nt
Cc1cccc(CCN=c2c([N+](=O)[O-])nn(-c3ccccc3)n2O)c1,16µM*,7%,i,1%,i
CC(=O)NC(c1ccccc1)c1nc(-c2cccs2)cs1 (stereo not drawn),16µM*,nt,i,2%,i
CC1=CCC2C(=O)N(c3cccc(C(=O)Nc4ccc(Cl)cc4)c3)C(=O)C2C1 (stereo not drawn),?,5%,i,27%,14µM*
CC1(C)Cc2cccc(C(=O)Nc3ccc(Cl)cc3)c2O1,18µM*,16%,i,-18%,i
CC(C)CN1C(=O)/C(=C/c2ccco2)NC1=S,?,7%,i,-7%,i
FC(F)(F)c1cccc(N2CCN(c3ncnc4c3nc3n4CCCC3)CC2)c1,16µM*,nt,i,nt,i
O=[N+]([O-])c1cccc(-c2nc(N3CCOCC3)c3ccccc3n2)c1,nt,1%,nt,nt,nt
O=C(O)c1cc([N+](=O)[O-])ccc1NCCCc1ccccc1,28%,8.2µM*,i,-18%,i
CN(c1ccccc1C(=O)Nc1ccc(CC#N)cc1)S(=O)(=O)c1ccccc1,-2%,-1%,i,10%,i
COc1ccc(C(=O)O/N=C(\N)c2ccccc2)c(OC)c1,14µM*,5%,i,-39%,i
CCCCC/C=C/C1=CC(=O)C[C@H](c2ccc3c(c2)OCO3)C1,24%,26%,i,-8%,i
O=C(c1cc(-c2ccccc2)nc2ccccc12)N1CCN(c2ccccc2O)CC1,?,11%,?,-12%,i
O=C1NC(=O)/C(=C/c2ccc3c(c2)OC(F)(F)O3)S1,nt,3.7µM*,nt,-39%,nt
Cc1ccc(-c2cc(C(=O)NN=Cc3c(O)ccc4ccccc34)[nH]n2)cc1C,nt,nt,i,nt,nt
C[C@H]1[C@H](c2ccccc2)C[C@@H](C(=O)O)C1(C)C,14µM*,21%,i,-5%,i
Cc1ccc(S(=O)(=O)N2CCN(c3nc(-n4c(=O)[nH]c5ccccc54)nc4ccccc34)CC2)cc1,nt,nt,nt,0%,nt
CCN1C(=O)[C@@H]2[C@@H](c3ccc(-c4ccc(Cl)c(Cl)c4)cc3)N3CCC[C@@]3(C(=O)OC)[C@@H]2C1=O,14%,nt,20µM*,2%,i
S=C(Cc1ccccc1)Nc1ccccc1,8.9µM*,nt,nt,2%,i
SMILES,TDP-43 yeast inh,Mito fusion act,FUS yeast rescue,aSyn rescue,Abeta rescue
COc1cc(/C=C/C2=NNC(=O)CC2)cc(OC)c1OC,-8%,4%,i,8%,i
Cc1ccc(S(=O)(=O)Nc2cccnc2Oc2ccc(Cl)cc2)cc1,20µM*,?,i,16%,i
C/C(C=NNC(=O)CSc1nnc(-c2ccc(Cl)cc2)n1-c1ccc(C)cc1)=C\c1ccccc1,nt,nt,i,nt,nt
CN(C)c1ccc(C(CNS(=O)(=O)c2ccc(F)cc2)c2c[nH]c3ccccc23)cc1 (stereo not drawn),9%,-1%,nt,-2%,i
CCn1c(SCc2nc(-c3ccccc3)no2)nnc1-c1ccco1,18µM*,5%,i,2%,i
CC1CCN(C(=O)CSc2c3c(nc4cc(Cl)ccc24)CCCC3)CC1,?,nt,?,nt,i
CCC1=C(c2ccc(C)cc2)S(=O)(=O)N=C1N1CCC(C(=O)N2CCCCC2)CC1,21%,nt,i,nt,i
COc1cccc(C(=O)Nc2cc(NC(=O)c3ccco3)ccc2OC)c1,?,12%,i,1%,i
COc1ccc(CCN=c2c([N+](=O)[O-])nn(-c3cccc(C)c3)n2O)cc1OC,18µM*,1%,i,-1%,i
CN(C)c1ccc(N=Cc2cccc3ccccc23)cc1,nt,nt,nt,-7%,nt
Cn1nc(C(=O)N2CCN(c3ccc(F)cc3)CC2)c2c1-c1ccccc1SC2,-12%,nt,i,nt,i
O=C(Nc1ccc2oc(-c3ccccc3)nc2c1)c1cccnc1,-20%,4%,i,-7%,i
COc1cccc(NC(=O)CC2C(=O)OCCN2Cc2ccccc2)c1 (stereo not drawn),?,nt,i,nt,i
COc1cc(CN(C)C)cc(C=O)c1O,-19%,-2%,i,-3%,i
O=C(C1CCN(S(=O)(=O)c2ccc(Cl)s2)CC1)N1CCN(c2ccccc2)CC1,14µM*,nt,nt,21%,i
Cc1cc(C)c2sc(NNC(=O)c3ccc(S(=O)(=O)N4CCc5ccccc5C4)cc3)nc2c1,7.9µM*,-9%,?,5%,i
CC(C)NC(=O)C1(C)CSCC(=O)N1C1CC1 (stereo not drawn),-12%,nt,i,4%,i
CNc1nc(Oc2ccc3sc(C)nc3c2)c2sccc2n1,20µM*,nt,i,8%,i
O=C(Nc1nc(-c2ccccn2)cs1)C1CCCC1,20µM*,10%,i,17%,?
CC(C)(C)c1ccc(S(=O)(=O)NC(=O)C2(C)CCN2C(=O)c2cccc3ccccc23)cc1 (stereo not drawn),20µM*,nt,i,-6%,i
COc1ccc(OC)c2c1C(=O)c1ccccc1C2=O,25µM*,1%,i,-5%,i
S=c1[nH]c2ccccc2n1Cc1ccccc1,?,-8%,i,11%,11µM*
O=C(c1ccccc1Cc1ccccc1)N1CCN(S(=O)(=O)c2ccccc2Br)CC1,13µM*,?,i,?,i
COC(=O)c1nc(N2CCN(S(=O)(=O)c3ccc(C)cc3)CC2)c2ccccc2n1,nt,nt,nt,2%,nt
Cc1cc(C)cc(OCCn2nnc3ccccc32)c1,22µM*,-2%,i,3%,i
C#CCN1CC(N(C)CCOC(=O)c2occ3ccccc23)CS1(=O)=O (stereo not drawn),nt,nt,i,nt,nt
